Compound activity (PubChem)
Most compounds without a hit are left out; they make up all but 2.1% or so of the library.
ARNT TACC3 PPI = disruptors of human ARNT/TACC3 interaction; AID 623870; actives 0.66% (n = 390,000); Q9Y6A5; AlphaScreen His-ARNT PAS-B/GST-TACC3 binding, luminescence; TACC3 fragment carries E629A point mutation; inhibition, % at 9.99 µM;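 active means mean inhibition of replicates at least 50% and at least half of replicates each reaching 50%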;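 further: 0% = complete ARNT plus TACC3 wells and 100% = ARNT alone without TACC3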
SIRT5 inh = sirtuin-5 (human) deacylase inhibition | Q9NXA8 | Purified SirT5, succinyl-peptide AMC, trypsin-coupled fluorescence | inhibition, % at 15 µM | actives 1.1% (n = 330,000); in the data active means inhibition above about 15%
Target sequence (Q9NXA8 whole entry, looked up): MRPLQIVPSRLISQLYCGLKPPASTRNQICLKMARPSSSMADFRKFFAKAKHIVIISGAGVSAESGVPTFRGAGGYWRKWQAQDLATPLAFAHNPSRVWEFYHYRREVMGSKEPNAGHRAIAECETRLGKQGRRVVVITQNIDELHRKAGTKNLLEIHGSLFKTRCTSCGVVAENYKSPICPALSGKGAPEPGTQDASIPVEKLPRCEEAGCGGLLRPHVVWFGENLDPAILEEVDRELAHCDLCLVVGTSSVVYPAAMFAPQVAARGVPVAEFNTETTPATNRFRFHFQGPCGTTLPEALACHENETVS
NSD2 inh = blocks human histone methyltransferase NSD2. O96028. NSD2 peptide methylation, AlphaScreen, 120 min. inhibition, % at 12.5 µM. actives 0.54% (n = 310,000). AID 743445; in the data active means inhibition above about 50%
CASP6 VEID inh = blocks human caspase-6 cleavage activity | purified caspase-6, Z-VEID-R110 cleavage fluorescence | P55212 | inhibition, % at 12.5 µM | AID 686996 | actives 0.53% (n = 350,000);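 active means mean inhibition across replicates at least about 35%, with every replicate also reaching that limit, limit read from the data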;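 further: 0% = median of neutral control wells and 100% = no fluorescence left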
Target sequence (P55212 24-179 limits assumed): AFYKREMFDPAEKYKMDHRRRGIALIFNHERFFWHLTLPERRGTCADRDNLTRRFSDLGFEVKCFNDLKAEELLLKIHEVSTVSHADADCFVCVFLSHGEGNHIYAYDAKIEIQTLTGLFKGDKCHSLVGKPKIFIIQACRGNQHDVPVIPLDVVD
Target sequence (P55212 194-293 limits assumed): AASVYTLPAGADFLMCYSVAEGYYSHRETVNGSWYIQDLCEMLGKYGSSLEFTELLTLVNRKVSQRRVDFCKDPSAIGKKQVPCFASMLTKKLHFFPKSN
PfHsp90 yeast 2 = inhibits growth of yeast expressing Plasmodium falciparum Hsp90; S. cerevisiae expressing PfHsp90, BacTiter-Glo ATP, 48 h; yeast lacking PDR1 and PDR3 efflux regulators; inhibition, % at 9.4 µM; actives 0.32% (n = 310,000);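 active means every replicate shows inhibition above about 80%, whatever the replicate mean, limit read from the data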;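 further: 0% = DMSO neutral controls and 100% = 20 µM radicicol positive controls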
* hit, by the source's call; . = no result given.

SMILES	ARNT TACC3 PPI	SIRT5 inh	NSD2 inh	CASP6 VEID inh	PfHsp90 yeast 2
C[C@H]1CN([C@@H](C)CO)C(=O)c2ccccc2-c2ccccc2CO[C@@H]1CN(C)Cc1ccc(Cl)c(Cl)c1	.	19*	.	4	.
O=C(CCc1ccccc1)NC(c1cccs1)c1cc(Cl)c2cccnc2c1O (centres undefined)	-5	1	2	1	101*
CC1=NN(c2ccccc2)C(=O)C1/C=C1\NC(=S)NC1=O (centres undefined)	5	15*	102*	.	4
CCCCCCCCCCCCCCCC(O)C[N+](C)(C)CCO (centres undefined)	-1	8	18	-177	111*
Cc1ccc(-c2ccc([C@H]3[C@H]4CN(S(=O)(=O)c5cccc(C)c5)CCCCN4[C@H]3CO)cc2)cc1	4	17*	.	0	.
COc1ccc(N2C(=O)CSC23C(=O)Nc2ccccc23)cc1 (centres undefined)	0	.	.	.	12
C[C@@H]1CN([C@H](C)CO)C(=O)c2cc(NC(=O)Nc3ccc(C(F)(F)F)cc3)ccc2O[C@H]1CN(C)C(=O)Nc1ccc2c(c1)OCO2	7	5	.	-1	.
COc1ccccc1OCC(=O)Nc1ccncc1	-8	-2	0	-2	23
COc1ccccc1CNC(=O)C[C@H]1C[C@H]2c3cc(NC(=O)Cc4ccncc4)ccc3O[C@H]2[C@@H](CO)O1	5	-4	.	-2	.
Cc1[nH]n(-c2ccccc2)c(=O)c1/C=N/NC(=O)C(C)C	70*	-1	3	7	11
CCOc1ncccc1C(=O)OCC(=O)Nc1nnc(-c2ccccc2)o1	54*	-2	9	.	-1
CCOc1ccc(CNC(=O)CCCC(=O)n2ncc3cc(C)ccc32)cc1	-1	15*	.	-1	-14
COc1ccc(S(=O)(=O)Nc2ccc3c(c2)C(=O)N([C@@H](C)CO)C[C@H](C)[C@H](CN(C)Cc2ccc(Oc4ccccc4)cc2)O3)cc1	25	38*	.	2	.
O=C(C1Cc2ccccc2CN1S(=O)(=O)c1ccc(F)cc1)N1CCOCC1 (centres undefined)	-1	25*	24	-2	-56
CC1=NN(c2ccc(Cl)c(C(=O)O)c2)C(=O)C1	30	-2	9	82*	-5
CC(C)C#Cc1ccc([C@H]2[C@@H](CO)N3C(=O)CN(C(=O)C4CCCCC4)C[C@@H]23)cc1	.	1	.	9	.
O=C(C1CCC1)N1CC[C@H]2[C@H](CO)Nc3ccc(C#Cc4cccc(F)c4)cc3[C@H]21	11	20*	.	-2	.
CCCc1cn(CC[C@H]2CC[C@H](NC(=O)C3CCC3)[C@H](CO)O2)nn1	-4	7	.	-1	.
Cc1ccc(C)c(S(=O)(=O)Nc2cc(SCC(=O)O)c(O)c3ccccc23)c1	54*	.	.	.	-19
O=C(CN1CCCC1)N/N=C/c1c(O)ccc2ccccc12	59*	2	12	-6	-6
Cc1ccc(-c2cnc3ccccc3n2)cc1C	-10	-5	-2	-7	-3
O=C(C[C@H]1C=C[C@@H](NC(=O)c2cccc(F)c2)[C@@H](CO)O1)NCCN1CCCC1	6	-2	.	0	.
O=C(O)c1ccc(NC2=C(n3nnc4ccccc43)C(=O)c3ccccc3C2=O)cc1	41	5	.	83*	-1
O=S1(=O)N=C(N/N=C/c2cccs2)c2ccccc21	66*	3	-18	1	1
COCC(=O)N1[C@H](C(=O)Nc2ccccc2)[C@@H](CO)[C@@H]2Cn3c(ccc(-c4cccnc4)c3=O)[C@@H]21	-4	-21	.	3	.
SMILES	ARNT TACC3 PPI	SIRT5 inh	NSD2 inh	CASP6 VEID inh	PfHsp90 yeast 2
O=C(/C=C/c1ccc(F)cc1)NC(=S)NNC(=O)c1cnccn1	64*	2	8	2	108*
O=C(NCC[C@H]1CC[C@H](NS(=O)(=O)Cc2ccccc2)[C@@H](CO)O1)C1CC1	5	-1	.	3	.
O=C(c1cccs1)c1no[n+]([O-])c1C(=O)c1cccs1	-2	.	.	.	105*
COc1ccccc1S(=O)(=O)N(C)C[C@@H]1Oc2cc(C#CCC(C)C)ccc2S(=O)(=O)N([C@@H](C)CO)C[C@H]1C	0	30*	.	9	.
NCCCC[C@H](NC(=O)C1CCNCC1)c1nnc([C@@H](N)Cc2ccc(O)cc2)o1	-5	.	.	-159	1
Cn1c(=O)c2[nH]c(NN=Cc3ccc(F)cc3)nc2n(C)c1=O	-1	.	-4	4	-3
C[C@@H]1CN([C@@H](C)CO)C(=O)c2ccccc2-c2ccccc2CO[C@@H]1CN(C)Cc1ccccc1C(F)(F)F	.	12	.	0	.
O=C(CSc1nnnn1-c1ccc(O)cc1)NC1CCCCC1	-17	1	-1	-4	21
C[C@@H]1CCCCO[C@@H](CN(C)C(=O)Nc2ccc(F)cc2)[C@@H](C)CN([C@@H](C)CO)C(=O)c2cc(NC(=O)CCCN(C)C)ccc2O1	.	-1	.	3	.
CO[C@@H]1CN(C)C(=O)c2ccc(NC(=O)C3CCC3)cc2OC[C@@H](C)N(Cc2ccccn2)C[C@H]1C	.	2	.	1	.
N/C(Cc1ccc(Cl)cc1Cl)=N\OC(=O)c1cccs1	-2	.	1	.	83*
O=C(NC1CCCCC1)C(c1ccccn1)N(C(=O)c1csnn1)C1CCCCC1 (centres undefined)	7	15*	-1	-1	-14
CCOc1ccccc1N(C(=O)c1snc(C(N)=O)c1N)C(C(=O)NCC1CCCO1)c1ccc2ncccc2c1 (centres undefined)	-8	2	-1	-2	-15
S=c1[nH]nc(-c2ccco2)n1/N=C/C=C/c1ccco1	5	.	44	70*	-9
O=[N+]([O-])c1ccc(O)c(/C=N/Nc2nn[nH]n2)c1	67*	4	10	3	4
Cc1ccc(S(=O)(=O)N[C@H]2C=C[C@@H](CC(=O)NCCN3CCCCC3)O[C@@H]2CO)cc1	-1	14	.	-14	.
O=C(Nc1nc(-c2cccs2)cs1)c1ccc([N+](=O)[O-])o1	-2	9	4	6	84*
O=C(NCc1ccccn1)c1cc(-c2ccccc2)on1	-8	.	-3	.	0
CN1CCN(C2CN(Cc3cn(Cc4ccccc4C(F)(F)F)nn3)S(=O)(=O)C2)CC1 (centres undefined)	.	-2	.	5	.
C[C@@H]1CN([C@H](C)CO)C(=O)Cc2cc(NC(=O)Nc3ccccc3)ccc2O[C@H]1CN(C)C(=O)Nc1ccc(F)cc1	-7	-13	.	0	.
COc1ccc(NC(=O)Nc2ccc3c(c2)C(=O)N([C@@H](C)CO)C[C@H](C)[C@H](CN(C)Cc2ccc(-c4ccccc4)cc2)O3)cc1	1	20*	.	-2	.
CCCCn1c(SCC(=O)N2CCCC2)nc2c1c(=O)n(C)c(=O)n2C	-3	.	0	.	12
O=C(/C=C/c1ccco1)N1CCN(S(=O)(=O)c2ccccc2)CC1	3	5	-1	48*	-22
CCNC(=O)COC(=O)/C=C/c1cccs1	-13	-3	3	-1	4
CCC(C)Nc1nc(-c2ccccn2)nc2ccccc12 (centres undefined)	62*	1	22	0	-2
